# From PubChem BioAssay (EPA / NIEHS)
# Inconclusive results are not listed. The source made the active and inactive calls. How the source made its calls, unless noted: active means hit-call score of the fitted dose curve at least 0.9, where 1 is the maximum; inconclusive means response in the unintended direction; inactive means score below 0.9.
# What was measured:
# [1] = ATG_M_61_CIS: Attagene CIS-FACTORIAL HepG2 Assay for M61 Transcription Factor (Internal Marker) (AID 2282937; active means hit-call score of the fitted dose curve at least 0.9, where 1 is the maximum; inactive means score below 0.9); details: HepG2 Attagene CIS-FACTORIAL M61 internal marker reporter; actives raise or lower the signal
# How it was run: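 Human liver HepG2, transient MRTU transfection (cis promoter elements), 24 h compound. Total RNA → oligo(dT) RT → PCR → FAM label → HpaI → CE. Internal background marker; bidirectional fitting, DMSO = baseline.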
# [2] = ATG_GRE_CIS: Attagene CIS-FACTORIAL HepG2 Assay for human Glucocorticoid Response Elements (GRE) (AID 2282947; active means hit-call score of the fitted dose curve at least 0.9, where 1 is the maximum; inactive means score below 0.9); details: HepG2 GRE cis-reporter, Attagene multiplex mRNA; actives raise or lower the signal
# How it was run: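 HepG2 cells transiently transfected with multiple cis-promoter reporter units measure endogenous TF activity; 24 h compound exposure. Reporter mRNA quantified by RT-PCR, FAM labelling, HpaI digestion and capillary electrophoresis; bidirectional fit vs DMSO baseline.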
# [3] = biological target: Hepatocyte nuclear factor 6 (Homo sapiens) (UniProt Q9UBC0); test: ATG_HNF6_CIS: Attagene CIS-FACTORIAL HepG2 Assay for human Hepatocyte Nuclear Factor 6 (HNF6) (AID 2282952; active means hit-call score of the fitted dose curve at least 0.9, where 1 is the maximum; inactive means score below 0.9); details: HepG2 Attagene cis-factorial HNF6 reporter transcription; actives raise or lower the signal
# How it was run: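 Reporter mRNA induction or loss in HepG2 after 24 h exposure; transient cis-MRTU transfection; fragments quantified by capillary electrophoresis; bidirectional analysis, DMSO as negative control.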
# [4] = ATG_PBREM_CIS: Attagene CIS-FACTORIAL HepG2 Assay for human Phenobarbital-responsive Enhancer Module (PBREM) (AID 2282955; active means hit-call score of the fitted dose curve at least 0.9, where 1 is the maximum; inactive means score below 0.9); details: HepG2 PBREM cis-reporter, Attagene multiplexed transcription; actives raise or lower the signal
# How it was run: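 Endogenous transcription factors in human liver HepG2 cells drive a PBREM cis-element reporter, whose transcript level after 24 h treatment is quantified by RT-PCR with capillary electrophoresis; activity fitted in both directions against DMSO.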
# [5] = biological target: Paired box protein Pax-6 (Homo sapiens) (UniProt P26367); test: ATG_Pax6_CIS: Attagene CIS-FACTORIAL HepG2 Assay for human Paired Box 6 (PAX6) (AID 2282956; active means hit-call score of the fitted dose curve at least 0.9, where 1 is the maximum; inactive means score below 0.9); details: HepG2 CIS-FACTORIAL PAX6 reporter transcription, RNA readout; actives raise or lower the signal
# How it was run: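 HepG2 cells transiently transfected with cis-promoter-driven multiplexed reporter units sensing endogenous transcription factor activity; 24 h chemical exposure. Reporter mRNA quantified by RT-PCR, 6-FAM labelling, HpaI digestion and capillary electrophoresis; bidirectional fit versus DMSO baseline.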
# [6] = ATG_RORE_CIS: Attagene CIS-FACTORIAL HepG2 Assay for human RAR-related Orphan Receptor Element (RORE) (AID 2282959; active means hit-call score of the fitted dose curve at least 0.9, where 1 is the maximum; inactive means score below 0.9); details: HepG2 Attagene cis-factorial RORE reporter, mRNA; actives raise or lower the signal
# How it was run: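 Transient MRTU transfection of human HepG2 liver cells (FuGene 6); 24 h compound exposure; TriZol RNA, oligo(dT) RT, PCR, FAM labeling, HpaI cut, CE fragment analysis. DMSO = negative control/baseline.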
# [7] = biological target: Hepatocyte nuclear factor 4-alpha (Homo sapiens) (UniProt P41235); test: ATG_HNF4a_TRANS: Attagene TRANS-FACTORIAL HepG2 Assay for human Hepatocyte Nuclear Factor 4 alpha (HNF4a) (AID 2282982); details: HepG2 HNF4a transactivation reporter, mRNA readout
# How it was run: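 HepG2 cells transiently transfected with multiplexed GAL4-UAS reporter units responsive to chimeric NR-GAL4 proteins; compound exposure 24 h. Reporter mRNA quantified by RT-PCR, 6-FAM labelling, HpaI digestion and capillary electrophoresis; gain of signal versus DMSO baseline.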
# [8] = ATG_M_06_TRANS: Attagene TRANS-FACTORIAL HepG2 Assay for M06 Transcription Factor (Internal Marker) (AID 2282983); details: HepG2 Attagene TRANS M06 internal marker reporter
# How it was run: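 Measured by capillary electrophoresis of fluorescently labelled RT-PCR products, this endpoint reflects reporter mRNA in HepG2 cells harbouring exogenous NR-GAL4 reporter constructs after 24 h exposure, with DMSO as baseline.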
# [9] = ATG_NF_kB_CIS: Attagene CIS-FACTORIAL HepG2 Assay for human Nuclear Factor Kappa B (NF-kB) (AID 2282991; active means hit-call score of the fitted dose curve at least 0.9, where 1 is the maximum; inactive means score below 0.9); details: HepG2 Attagene cis-factorial NF-kB reporter mRNA; actives raise or lower the signal
# How it was run: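 Transient MRTU transfection of human HepG2 liver cells → 24 h chemical exposure → total RNA, oligo(dT) RT → PCR, 6-FAM primer extension, HpaI digest 2 h 37 C → CE fragment analysis. Bidirectional fitting, DMSO negative control.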
# [10] = biological target: Peroxisome proliferator-activated receptor gamma (Homo sapiens) (UniProt P37231); test: ATG_PPARg_TRANS: Attagene TRANS-FACTORIAL HepG2 Assay for human Peroxisome Proliferator-activated Receptor-gamma (PPARg) (AID 2283007)
# How it was run: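 Transient transfection of HepG2 with GAL4-UAS-driven reporter units; chemical dosing 24 h; total RNA → oligo(dT) RT → PCR with reporter primers → 6-FAM primer extension → HpaI digest 2 h 37 C → capillary electrophoresis. Positive direction vs DMSO.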
# [11] = biological target: human Retinoid X Receptor beta (RXRb), RXRB (gene 6257) (UniProt P28702); test: ATG_RXRb_TRANS: Attagene TRANS-FACTORIAL HepG2 Assay for human Retinoid X Receptor beta (RXRb) (AID 2283013)
# How it was run: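 Multiplexed TRANS reporter assay in HepG2; 24 h dosing; reporter mRNA by RT-PCR/CE fluorescence; gain-of-signal relative to DMSO.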
# [12] = biological target: Cellular tumor antigen p53 (Homo sapiens) (UniProt P04637); test: TOX21_p53_BLA_p2_ratio: Tox21 HCT-116 p53 Agonism Beta-lactamase Assay, Ratio, Phase 2 (AID 2283592)
# How it was run: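 An inducible beta-lactamase reporter in HCT116 cells signals p53 pathway activation. After 16 h chemical exposure at 37C, cells load CCF4-AM substrate for 2 h at room temperature; activity is the cleaved/uncleaved emission ratio relative to DMSO.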
# [13] = biological target: Cellular tumor antigen p53 (Homo sapiens) (UniProt P04637); test: TOX21_p53_BLA_p5_ratio: Tox21 HCT-116 p53 Agonism Beta-lactamase Assay, Ratio, Phase 5 (AID 2283599)
# How it was run: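 HCT-116 cells carrying a p53-inducible beta-lactamase reporter were seeded at 4000 cells/well and dosed after 5 h with compound in DMSO (217-fold dilution). After 16 h at 37C, CCF4-AM substrate was added for 2 h, and the 460/530 nm emission ratio was scored as gain-of-signal versus DMSO.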
# [14] = biological target: Cellular tumor antigen p53 (Homo sapiens) (UniProt P04637); test: TOX21_p53_BLA_p4_ratio: Tox21 HCT-116 p53 Agonism Beta-lactamase Assay, Ratio, Phase 4 (AID 2283601)
# How it was run: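 HCT116 cells carrying an inducible beta-lactamase reporter were plated at 4000 cells/well, rested 5 h, then exposed to compounds in DMSO (217-fold dilution) for 16 h at 37C. CCF4-AM substrate was loaded 2 h at room temperature; 460/530 nm emission ratio scored gain-of-signal versus DMSO.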
# [15] = biological target: Myc proto-oncogene protein (Homo sapiens) (UniProt P01106); test: ATG_Myc_CIS: Attagene CIS-FACTORIAL HepG2 Assay for human Myelocytomatosis (Myc) Proto-Oncogene Transcription Factor (AID 2282990; active means hit-call score of the fitted dose curve at least 0.9, where 1 is the maximum; inactive means score below 0.9); details: HepG2, Attagene cis-reporter transcription factor activity; actives raise or lower the signal
# How it was run: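 DMSO-normalised, bidirectionally fitted reporter mRNA signal. HepG2 cells transfected with cis reporter constructs, treated 24 h; transcripts detected by RT-PCR, 6-FAM primer extension and CE.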
# [16] = biological target: human Peroxisome Proliferator-activated Receptor alpha (PPARa), PPARA (gene 5465) (UniProt Q07869); test: ATG_PPARa_TRANS: Attagene TRANS-FACTORIAL HepG2 Assay for human Peroxisome Proliferator-activated Receptor alpha (PPARa) (AID 2283001);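 on AC50: potency for gain of reporter signal over DMSO so agonist or activator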
# How it was run: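 HepG2 cells transiently transfected with multiplexed GAL4-UAS reporter units and chimeric NR-Gal4 constructs were dosed for 24 h. Reporter mRNA was measured by RT-PCR with fluorescent labelling and capillary electrophoresis; gain of signal fitted against DMSO.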
# [17] = biological target: Nuclear receptor subfamily 1 group I member 2 (Homo sapiens) (UniProt O75469); test: ATG_PXR_TRANS: Attagene TRANS-FACTORIAL HepG2 Assay for human Pregnane X Receptor (PXR) (AID 2283008)
# How it was run: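 HepG2 cells transiently transfected with GAL4-UAS reporter units and PXR-Gal4 chimera, exposed 24 h. Reporter mRNA quantified by RT-PCR, fluorescent labelling, HpaI digestion and capillary electrophoresis; gain of signal vs DMSO.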
# [18] = TOX21_p53_BLA_p5_viability: Viability Assessment in the Tox21 HCT-116 p53 Agonism Beta-lactamase Assay, Phase 5 (AID 2283600)
# How it was run: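 Counter-readout for cytotoxicity: ATP-dependent luminescence from CellTiter-Glo, read in the beta-lactamase wells after 30 min at RT, following a 16 h compound exposure at 37C.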
# [19] = ATG_MRE_CIS: Attagene CIS-FACTORIAL HepG2 Assay for human Metal Responsive Element (MRE) (AID 2282954; active means hit-call score of the fitted dose curve at least 0.9, where 1 is the maximum; inactive means score below 0.9); details: HepG2 MRE cis-reporter transcription, Attagene multiplex; actives raise or lower the signal
# How it was run: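 HepG2 cells transiently transfected with multiple cis-element reporter units measure endogenous MTF1-driven transcription. After 24 h compound exposure, reporter mRNA is quantified by RT-PCR with 6-FAM labelling, HpaI digestion and capillary electrophoresis; bidirectional fits versus DMSO.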
# [20] = biological target: Cellular tumor antigen p53 (Homo sapiens) (UniProt P04637); test: TOX21_p53_BLA_p3_ratio: Tox21 HCT-116 p53 Agonism Beta-lactamase Assay, Ratio, Phase 3 (AID 2283596)
# How it was run: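 HCT116 p53-bla cells (4000/well) given compound in DMSO (217-fold dilution) after 5 h, incubated 16 h at 37C. CCF4-AM substrate 2 h at room temperature; 460/530 nm emission ratio, gain fitted against DMSO.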
# human Peroxisome Proliferator-activated Receptor alpha (PPARa), PPARA (gene 5465), sequence (Q07869 whole entry, looked up, the tested form may be a part): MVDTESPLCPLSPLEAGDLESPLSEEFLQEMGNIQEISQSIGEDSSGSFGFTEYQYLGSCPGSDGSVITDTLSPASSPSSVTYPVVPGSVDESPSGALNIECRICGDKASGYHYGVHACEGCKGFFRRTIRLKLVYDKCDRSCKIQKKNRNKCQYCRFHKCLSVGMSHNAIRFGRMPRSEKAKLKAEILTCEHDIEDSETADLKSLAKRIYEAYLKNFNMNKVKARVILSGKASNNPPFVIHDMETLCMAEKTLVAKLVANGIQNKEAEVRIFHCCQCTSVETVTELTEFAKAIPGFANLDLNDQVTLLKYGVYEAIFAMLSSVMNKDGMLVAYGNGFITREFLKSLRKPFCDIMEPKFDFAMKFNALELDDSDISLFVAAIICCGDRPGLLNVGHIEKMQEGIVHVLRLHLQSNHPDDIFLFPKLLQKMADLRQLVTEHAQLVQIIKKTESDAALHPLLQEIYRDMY
# Hepatocyte nuclear factor 6 (Homo sapiens), sequence (Q9UBC0 whole entry, looked up, the tested form may be a part): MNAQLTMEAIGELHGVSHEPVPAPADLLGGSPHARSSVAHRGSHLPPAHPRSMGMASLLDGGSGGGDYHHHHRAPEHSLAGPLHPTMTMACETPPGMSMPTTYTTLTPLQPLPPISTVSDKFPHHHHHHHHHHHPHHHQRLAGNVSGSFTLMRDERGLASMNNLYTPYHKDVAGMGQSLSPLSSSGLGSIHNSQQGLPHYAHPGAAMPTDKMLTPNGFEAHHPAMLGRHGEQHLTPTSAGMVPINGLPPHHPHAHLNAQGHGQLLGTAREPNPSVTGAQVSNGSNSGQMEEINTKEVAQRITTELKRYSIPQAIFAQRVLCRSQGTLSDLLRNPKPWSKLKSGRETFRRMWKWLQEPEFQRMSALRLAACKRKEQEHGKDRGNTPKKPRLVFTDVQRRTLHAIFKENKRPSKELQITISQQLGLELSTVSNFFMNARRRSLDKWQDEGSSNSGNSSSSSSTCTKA
# Hepatocyte nuclear factor 4-alpha (Homo sapiens), sequence (P41235 whole entry, looked up, the tested form may be a part): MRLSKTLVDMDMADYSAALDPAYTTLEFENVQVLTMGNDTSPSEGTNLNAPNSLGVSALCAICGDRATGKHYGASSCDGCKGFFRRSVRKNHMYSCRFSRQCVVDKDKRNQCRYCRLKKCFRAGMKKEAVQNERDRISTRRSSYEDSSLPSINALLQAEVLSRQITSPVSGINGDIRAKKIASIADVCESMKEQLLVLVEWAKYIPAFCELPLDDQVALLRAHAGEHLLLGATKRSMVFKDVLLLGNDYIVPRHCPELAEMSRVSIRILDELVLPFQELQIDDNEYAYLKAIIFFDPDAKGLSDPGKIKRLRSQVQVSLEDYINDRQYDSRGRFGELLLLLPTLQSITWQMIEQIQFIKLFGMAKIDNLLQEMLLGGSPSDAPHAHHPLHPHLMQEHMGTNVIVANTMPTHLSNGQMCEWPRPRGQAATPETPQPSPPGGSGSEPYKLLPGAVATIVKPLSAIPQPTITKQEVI
# Peroxisome proliferator-activated receptor gamma (Homo sapiens), sequence (P37231 whole entry, looked up, the tested form may be a part): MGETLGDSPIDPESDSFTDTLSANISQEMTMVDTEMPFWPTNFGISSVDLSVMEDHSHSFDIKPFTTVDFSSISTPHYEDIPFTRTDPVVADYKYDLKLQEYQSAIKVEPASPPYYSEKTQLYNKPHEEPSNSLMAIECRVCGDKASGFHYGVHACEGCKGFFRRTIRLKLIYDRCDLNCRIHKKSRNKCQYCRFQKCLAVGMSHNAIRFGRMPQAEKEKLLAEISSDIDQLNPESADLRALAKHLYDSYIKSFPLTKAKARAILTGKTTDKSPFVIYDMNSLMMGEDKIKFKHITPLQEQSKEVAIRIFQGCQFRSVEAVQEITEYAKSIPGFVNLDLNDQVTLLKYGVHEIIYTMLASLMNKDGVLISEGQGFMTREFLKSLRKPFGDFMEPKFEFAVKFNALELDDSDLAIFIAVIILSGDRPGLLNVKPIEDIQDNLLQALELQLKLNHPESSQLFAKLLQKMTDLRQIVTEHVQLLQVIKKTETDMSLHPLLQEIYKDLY
# human Retinoid X Receptor beta (RXRb), RXRB (gene 6257), sequence (P28702 whole entry, looked up): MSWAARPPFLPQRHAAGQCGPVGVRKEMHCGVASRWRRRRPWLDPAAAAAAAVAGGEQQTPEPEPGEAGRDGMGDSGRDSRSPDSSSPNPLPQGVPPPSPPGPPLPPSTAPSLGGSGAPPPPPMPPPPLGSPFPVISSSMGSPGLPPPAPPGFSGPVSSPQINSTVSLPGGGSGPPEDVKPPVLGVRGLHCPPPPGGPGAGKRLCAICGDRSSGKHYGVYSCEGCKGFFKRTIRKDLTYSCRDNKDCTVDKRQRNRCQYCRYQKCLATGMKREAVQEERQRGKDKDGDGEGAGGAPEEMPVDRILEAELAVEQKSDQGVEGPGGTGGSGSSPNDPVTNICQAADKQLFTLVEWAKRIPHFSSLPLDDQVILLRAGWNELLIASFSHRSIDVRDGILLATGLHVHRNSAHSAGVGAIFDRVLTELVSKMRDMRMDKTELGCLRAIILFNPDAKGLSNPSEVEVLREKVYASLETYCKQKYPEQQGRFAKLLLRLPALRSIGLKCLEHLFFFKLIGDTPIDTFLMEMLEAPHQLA
# Nuclear receptor subfamily 1 group I member 2 (Homo sapiens), sequence (O75469 whole entry, looked up, the tested form may be a part): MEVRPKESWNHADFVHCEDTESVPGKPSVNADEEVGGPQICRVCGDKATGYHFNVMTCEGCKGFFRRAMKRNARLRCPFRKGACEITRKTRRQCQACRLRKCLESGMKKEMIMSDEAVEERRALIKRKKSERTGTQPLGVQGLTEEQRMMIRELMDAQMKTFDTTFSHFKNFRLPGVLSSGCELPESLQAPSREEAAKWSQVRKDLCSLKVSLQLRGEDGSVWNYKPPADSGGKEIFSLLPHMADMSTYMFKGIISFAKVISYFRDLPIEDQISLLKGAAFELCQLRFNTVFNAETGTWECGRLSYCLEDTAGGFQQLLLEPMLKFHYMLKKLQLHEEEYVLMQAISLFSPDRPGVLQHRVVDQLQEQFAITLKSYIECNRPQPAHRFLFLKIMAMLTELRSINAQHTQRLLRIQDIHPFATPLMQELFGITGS
# Cellular tumor antigen p53 (Homo sapiens), sequence (P04637 whole entry, looked up): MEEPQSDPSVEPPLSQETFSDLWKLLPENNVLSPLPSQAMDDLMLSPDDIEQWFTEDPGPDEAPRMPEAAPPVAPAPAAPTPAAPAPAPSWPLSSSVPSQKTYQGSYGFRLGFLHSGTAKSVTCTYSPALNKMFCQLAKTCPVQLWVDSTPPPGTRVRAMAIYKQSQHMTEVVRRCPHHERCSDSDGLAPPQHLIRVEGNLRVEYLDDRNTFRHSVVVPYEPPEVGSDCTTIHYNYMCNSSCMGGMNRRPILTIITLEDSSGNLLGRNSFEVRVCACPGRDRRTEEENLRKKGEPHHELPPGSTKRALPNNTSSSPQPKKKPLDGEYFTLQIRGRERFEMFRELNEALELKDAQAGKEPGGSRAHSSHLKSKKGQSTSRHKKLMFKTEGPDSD
# Paired box protein Pax-6 (Homo sapiens), sequence (P26367 whole entry, looked up): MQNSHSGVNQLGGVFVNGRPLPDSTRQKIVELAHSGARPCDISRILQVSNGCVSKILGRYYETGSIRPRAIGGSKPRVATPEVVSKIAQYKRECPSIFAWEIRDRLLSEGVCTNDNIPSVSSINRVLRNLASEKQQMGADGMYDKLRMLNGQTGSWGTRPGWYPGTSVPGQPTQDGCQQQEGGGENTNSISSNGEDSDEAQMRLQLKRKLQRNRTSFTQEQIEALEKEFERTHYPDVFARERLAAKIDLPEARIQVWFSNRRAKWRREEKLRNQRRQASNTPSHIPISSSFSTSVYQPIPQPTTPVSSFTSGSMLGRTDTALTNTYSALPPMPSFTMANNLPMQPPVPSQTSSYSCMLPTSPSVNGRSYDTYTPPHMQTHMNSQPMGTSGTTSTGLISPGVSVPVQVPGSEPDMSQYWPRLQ
# Myc proto-oncogene protein (Homo sapiens), sequence (P01106 whole entry, looked up): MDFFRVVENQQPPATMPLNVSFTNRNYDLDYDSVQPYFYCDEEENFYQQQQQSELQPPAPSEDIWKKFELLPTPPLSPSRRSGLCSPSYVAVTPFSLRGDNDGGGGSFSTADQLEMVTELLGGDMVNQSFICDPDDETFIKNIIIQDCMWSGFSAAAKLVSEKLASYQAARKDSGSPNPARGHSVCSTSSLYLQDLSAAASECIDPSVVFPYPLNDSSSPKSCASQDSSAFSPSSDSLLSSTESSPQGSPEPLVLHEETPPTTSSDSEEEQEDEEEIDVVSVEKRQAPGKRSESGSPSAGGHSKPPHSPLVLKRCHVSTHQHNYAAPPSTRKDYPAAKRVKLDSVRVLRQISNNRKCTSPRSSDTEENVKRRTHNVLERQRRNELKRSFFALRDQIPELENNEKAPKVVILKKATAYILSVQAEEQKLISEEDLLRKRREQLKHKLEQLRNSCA
smiles,measurement,setting,value
O=C(O)c1cc[c]([Hg][Cl])cc1,outcome,[1],inactive
same,outcome,[2],inactive
same,outcome,[3],inactive
same,outcome,[4],inactive
same,outcome,[5],inactive
same,outcome,[6],inactive
same,outcome,[7],inactive
same,outcome,[8],inactive
same,outcome,[9],inactive
same,AC50,[10],44.6 µM (active)
same,AC50,[11],53.8 µM (active)
same,outcome,[12],inactive
same,outcome,[13],inactive
same,outcome,[14],inactive
CCCCCCC1CCOC1=O (stereo not drawn),outcome,[2],inactive
same,outcome,[3],inactive
same,outcome,[4],inactive
same,outcome,[5],inactive
same,outcome,[15],inactive
same,outcome,[9],inactive
same,outcome,[16],inactive
same,outcome,[10],inactive
same,outcome,[17],inactive
same,outcome,[12],inactive
same,outcome,[13],inactive
same,outcome,[18],inactive
same,outcome,[14],inactive
CC(C)CCCCCCCOP(=O)(Oc1ccccc1)Oc1ccccc1,outcome,[1],inactive
same,outcome,[2],inactive
same,outcome,[3],inactive
same,outcome,[19],inactive
same,outcome,[4],inactive
same,outcome,[5],inactive
same,outcome,[6],inactive
same,outcome,[8],inactive
same,outcome,[15],inactive
same,outcome,[9],inactive
same,AC50,[10],7.95 µM (active)
same,AC50,[17],0.711 µM (active)
same,outcome,[11],inactive
same,outcome,[20],inactive
same,outcome,[13],inactive
same,outcome,[18],inactive
same,outcome,[14],inactive
CCC(C)(C)O,outcome,[2],inactive
same,outcome,[3],inactive
same,outcome,[19],inactive
same,outcome,[4],inactive
same,outcome,[6],inactive
same,outcome,[7],inactive
same,outcome,[8],inactive
same,outcome,[17],inactive
CC(C)[C@@H](C(=O)O[C@@H](C#N)c1cccc(Oc2ccccc2)c1)c1ccc(Cl)cc1,outcome,[3],inactive
same,outcome,[4],inactive
same,outcome,[8],inactive
same,outcome,[15],inactive
same,outcome,[9],inactive
same,outcome,[10],inactive
same,AC50,[17],0.752 µM (active)
same,outcome,[11],inactive
same,outcome,[12],inactive
same,outcome,[20],inactive
same,outcome,[13],inactive
same,outcome,[18],inactive
CC(O)CN(CC(C)O)CC(C)O (stereo not drawn),outcome,[1],inactive
same,outcome,[2],inactive
same,outcome,[3],inactive
same,outcome,[4],inactive
same,outcome,[5],inactive
same,outcome,[6],inactive
same,outcome,[15],inactive
same,outcome,[16],inactive
same,outcome,[12],inactive
same,outcome,[20],inactive
same,outcome,[13],inactive
same,outcome,[18],inactive
same,outcome,[14],inactive
CCCC=NO,outcome,[1],inactive
same,outcome,[2],inactive
same,outcome,[3],inactive
same,outcome,[19],inactive
same,outcome,[4],inactive
same,outcome,[5],inactive
same,outcome,[6],inactive
same,outcome,[7],inactive
same,outcome,[16],inactive
same,outcome,[10],inactive
same,outcome,[17],inactive
same,outcome,[11],inactive
same,outcome,[12],inactive
same,outcome,[20],inactive
same,outcome,[13],inactive
same,outcome,[18],inactive
CC(=O)/C=C/c1ccccc1,outcome,[1],inactive
same,outcome,[2],inactive
same,AC50,[3],70.9 µM (active)
same,AC50,[19],37.8 µM (active)
same,outcome,[4],inactive
same,AC50,[5],69 µM (active)
same,outcome,[7],inactive
same,outcome,[8],inactive
same,outcome,[15],inactive
same,outcome,[9],inactive
same,AC50,[16],38.8 µM (active)
same,AC50,[10],32.1 µM (active)
same,outcome,[17],inactive
same,outcome,[11],inactive
C=CCO,outcome,[2],inactive
same,outcome,[3],inactive
same,outcome,[4],inactive
same,outcome,[5],inactive
same,outcome,[15],inactive
same,outcome,[9],inactive
same,outcome,[16],inactive
same,outcome,[12],inactive
same,outcome,[20],inactive
same,outcome,[13],inactive
same,outcome,[18],inactive
same,outcome,[14],inactive
C=COCCCl,outcome,[2],inactive
same,outcome,[3],inactive
same,outcome,[19],inactive
same,outcome,[4],inactive
same,outcome,[8],inactive
same,outcome,[15],inactive
same,outcome,[9],inactive
same,outcome,[16],inactive
same,outcome,[11],inactive
